Data published in PubChem BioAssay (NCATS).
Active and inactive are the calls of the source. A call without a number means that no potency is given here. Calls follow the shape of the dose curve; as a rule, active = well fitted inhibition curve with a large enough effect; inconclusive = small, poorly fitted or top-dose-only effect; inactive = no such curve, though single readings can be large or run the other way.

Molecular target: Single-stranded DNA cytosine deaminase (Homo sapiens) (UniProt Q9GZX7)
Test: Validation qHTS assay for inhibitors of Activation Induced Cytidine Deaminase (AID): AID signal (AID 1347429)
Conditions: Recombinant AID, FRET ssDNA deamination with UDG, fluorescence; series mostly up to 115 µM
Method in brief: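 Compounds (up to 114 uM final) are tested against AID plus UDG using DJC20/DJC23 FRET substrate. Reactions incubate 4 hr at room temperature, receive NaOH for 30 min, and are read at Ex 540/Em 590 nm.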

Sequence of Single-stranded DNA cytosine deaminase (Homo sapiens) (Q9GZX7 whole entry, looked up): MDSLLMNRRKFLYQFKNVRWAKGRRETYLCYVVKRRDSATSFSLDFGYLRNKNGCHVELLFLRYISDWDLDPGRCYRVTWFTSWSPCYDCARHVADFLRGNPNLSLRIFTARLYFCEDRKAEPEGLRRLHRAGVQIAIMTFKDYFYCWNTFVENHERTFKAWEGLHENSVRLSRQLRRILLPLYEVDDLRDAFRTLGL

Compound	Potency
CCCN1CC[C@@H]2c3cc(O)ccc3CC[C@@H]21	inactive
CN(C(=O)Cc1ccc(Cl)c(Cl)c1)C(CN1CCCC1)c1cccc(OCC(=O)O)c1 (configuration not stated)	inactive
N[C@@H](Cn1oc(=O)[nH]c1=O)C(=O)O	inactive
N#C/C(=C/c1ccc(O)c(O)c1)C(N)=S	inactive
CCCN1CCc2cc(O)cc3c2[C@H]1Cc1ccc(O)c(O)c1-3	inactive
CCn1cnc2c(Nc3cccc(Cl)c3)nc(N[C@@H]3CCCC[C@@H]3N)nc21	inactive
NCCc1c[nH]c2ccc(C(N)=O)cc12	inactive
CC(N)[C@H](O)c1ccc(O)c(O)c1 (some centres not stated)	inactive
NC(CCCCCP(=O)(O)O)C(=O)O (configuration not stated)	inactive
NC(N)=NOCC[C@H](N)C(=O)O	inactive
CC(N)c1cccc(Cl)c1Cl (configuration not stated)	inactive
CC12NC(Cc3ccccc31)c1ccccc12 (configuration not stated)	inactive
c1ccc2c(c1)[I+]c1ccccc1-2	inactive
C[N+]1(C)C2CCC1CC(OC(=O)c1c[nH]c3ccccc13)C2 (configuration not stated)	inactive
CC(C)NP(=O)(NC(C)C)OP(=O)(NC(C)C)NC(C)C	inactive
Clc1cc(I)cc(Cl)c1NC1=NCCN1	inactive

Compound	Potency
COc1ccc2c(c1)C13CCCCC1C(C2)N(C)CC3 (configuration not stated)	inactive
CCCN(CCC)[C@@H]1CCc2cccc(O)c2C1	inactive
CC(N)Cc1c[nH]c2ccc(OCc3cccs3)cc12 (configuration not stated)	inactive
NCC(CP(=O)(O)O)c1ccc(Cl)cc1 (configuration not stated)	inactive
CC(=O)OCC1=C(C(=O)O)N2C(=O)[C@@H](NC(=O)CCC[C@@H](N)C(=O)O)[C@H]2SC1	inactive
CC(C)(C)c1o[nH]c(=O)c1CC(N)C(=O)O (configuration not stated)	inactive
CC(=O)NBr	inactive
NC(C(=O)O)c1cc(=O)[nH]o1 (configuration not stated)	inactive
CCCN(CCC)[C@H]1CCc2c(F)ccc(O)c2C1	inactive
Cc1c2ccncc2c(C)c2c1[nH]c1ccccc12	inactive
C[N+](C)(C)CC#CCN1CCCC1=O	inactive
CCCN1CCc2cccc3c2[C@H]1Cc1ccc(O)c(O)c1-3	inactive
CO[C@H]1CC=C2CCN3CCC4=C(CC(=O)OC4)[C@]23C1	inactive
CCCN(CCC)C1CCc2cccc(O)c2C1 (configuration not stated)	inactive
CC(C)(O)[C@@H]1C2OC(=O)[C@@H]1[C@]1(O)C[C@H]3O[C@]34C(=O)O[C@H]2[C@]14C (tested in a mixture with another compound)	inactive
NCCCP(=O)(O)O	inactive
